The full list was thinned out, with hits kept by preference.
ClpP mod: qHTS Assay for Activators of ClpP | ATP-dependent Clp protease proteolytic subunit (Bacillus subtilis (strain 168)), P80244 | purified B. subtilis ClpP, FRET peptide cleavage, 20 min | Potency, µM (top dose mostly 57.5 µM), without a hit: top-dose activity change, negative = active | 1.9% of 340,000 active; active means well fitted falling curve with a large enough effect; inconclusive means small, poorly fitted or top-dose-only effect; inactive means no such curve, though single readings can be large or run the other way; further: potency means the concentration at half of the fitted maximal effect; the source files actives as falling curves though it sought activators and does not explain the sign; nearly all actives have a fitted effect of over 65% in size
Target sequence (P80244 whole entry, looked up): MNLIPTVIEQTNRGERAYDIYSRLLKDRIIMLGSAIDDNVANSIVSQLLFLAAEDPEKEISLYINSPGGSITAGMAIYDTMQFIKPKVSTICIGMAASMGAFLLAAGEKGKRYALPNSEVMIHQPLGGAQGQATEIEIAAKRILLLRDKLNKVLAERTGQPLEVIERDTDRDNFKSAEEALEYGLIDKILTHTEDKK
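Buffer: 100 mM Tris/HCl pH8, 100 mM KCl, 0.05% low protease BSA, 2.5% glycerol, 0.01% Tween-20. ClpP 10 microg/mL final; 20 min RT; delta FRET normalized to ADEP and DMSO controls.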
CBFb-RUNX1 inh: blocks binding between human CBF-beta and RUNX1; AID 1477; 230,000 tested, under 10 active; Q01196+Q13951; Potency, µM (top dose mostly 59.8 µM), for inactives: at the top dose activity, negative = inhibition, actives largely listed as inhibitors; AlphaScreen CBFb-His/RUNX1-biotin binding, biochemical; further: % of control where 0% means no effect
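Compounds were screened at multiple concentrations against a preformed CBF-beta(His)/RUNX1(biotin) complex (30 nM of each) for 15 min at room temperature, followed by 90 min with nickel and streptavidin beads and AlphaScreen reading.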
Glioma ERSR ind: ER stress response induction in glioma; U87-MG GRP78 promoter luciferase reporter, 16 h; Potency, µM, for inactives: at the top dose activation, hits mostly activators; 0.02% of 420,000 active; further: potency means the concentration at half of the fitted maximal effect; series mostly up to about 76 µM; % of control where 0% means no effect; nearly all actives have a fitted effect of over 35% in size
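Stably transfected U87-MG glioma cells carrying a GRP78-based luciferase sensor; 16 h compound incubation. Luminescence end-point read 10 min after Bright-Glo addition at room temperature.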
a7 integrin act: integrin-mediated muscular dystrophy alleviation activation; alpha7betagal myoblasts, beta-gal FDG fluorescence, 48 h; Potency, µM (top dose mostly 38.3 µM), for the others: at the top dose activation, actives largely listed as activators; 0.064% of 350,000 active;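 further: potency means the concentration at half of the fitted maximal effect; 100% = response of the positive control SU9516; nearly all actives have a fitted effect of over 60% in size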
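alpha7betagal+/- myoblasts (passage 13, 250/well) treated 48 h at 37C with compounds at 1:260 dilution of DMSO stock. Lysed, then beta-galactosidase activity read as FDG fluorescence (ex 480/em 540) after 30 min, with pre-read for autofluorescence.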
Apoferritin bind: binds horse apoferritin like a general anesthetic; P02791; apoferritin/1-aminoanthracene competitive binding, fluorescence; Potency, µM (top dose mostly 77.5 µM), inactives show at the highest dose activity change, negative = displacement, hits mostly inhibitors; 0.074% of 350,000 active; AID 485281; further: potency means the concentration at half of the fitted maximal effect; on the % scale 0 is the no-effect control and ±100 the full control effect; nearly all actives have a fitted effect of over 20% in size
Target sequence (P02791 2-175 limits assumed): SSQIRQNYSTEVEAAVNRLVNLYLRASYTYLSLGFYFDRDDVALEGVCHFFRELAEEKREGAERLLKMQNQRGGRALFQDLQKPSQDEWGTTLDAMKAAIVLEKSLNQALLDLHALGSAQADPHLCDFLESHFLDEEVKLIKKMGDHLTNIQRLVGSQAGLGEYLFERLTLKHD
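In PBS, apoferritin at 10 uM is loaded with 1-AMA from a 50% saturated solution. After 10 min of compound exposure at ambient temperature, reduced 535 nm fluorescence indicates probe displacement.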
N370S GC: N370S glucocerebrosidase modulation, Gaucher chaperone candidate; P04062; N370S GC spleen homogenate, 4MU-glucoside fluorescence; Potency, µM (titrated, usually from 59.4 µM), for the others: top-dose activity change, negative = inhibition, hits mostly inhibitors; 0.092% of 330,000 active; AID 2101;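 further: potency means the concentration at half of the fitted maximal effect; 0% = full enzyme activity and -100% = no enzyme basal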
Active calls of the source: *; i = inactive; ? = inconclusive; . = no result given; [ ] = remark or other dose. Unless noted, the call rests on the fitted dose curve; in most records, active means well fitted curve in the direction sought with a large enough effect; inconclusive means small, poorly fitted or top-dose-only effect, or another doubt; inactive means no such curve, though single readings can be large; an effect the other way counts as inactive or inconclusive.

SMILES | ClpP mod | CBFb-RUNX1 inh | Glioma ERSR ind | a7 integrin act | Apoferritin bind | N370S GC
Cc1cccc(NC(=O)C2(C)Cc3ccccc3C(=O)O2)c1 (stereo not drawn) | 1% | . | -1% | . | ? | .
COc1cc2nc(Cl)nc(NC(C)C)c2cc1OC | -15% | . | . | . | . | .
Cc1ccc(CNC(=O)COC(=O)c2ccccc2OCC(=O)Nc2ccc(Br)cc2)cc1 | 3% | . | . | . | . | .
COC(=O)c1[nH]c2ccccc2c1NC(=O)CN1CCN(C/C=C/c2ccccc2)CC1 | 22µM* | -2% | -4% | -46% | ? | -4%
COc1cc(N(C)C)c(OC)cc1/C=C1\Cc2ccccc2C1=O | -5% | . | -1% | . | . | .
COc1ccc(NC(=S)N2CCN(S(=O)(=O)c3ccc(F)cc3)CC2)cc1 | 0% | . | -3% | -23% | -4% | -6%
CCCn1cnc2c(Sc3c([N+](=O)[O-])ncn3C)nc(N)nc21 | ? | . | -5% | -6% | . | .
COC(=O)c1ccc(C2C(C(=O)c3cc4ccccc4o3)=C(O)C(=O)N2CCN2CCOCC2)cc1 (stereo not drawn) | -1% | . | 2% | 10µM* | -7% | -3%
COc1cccc(C2C(C(=O)Nc3ccc(Cl)cc3)=C(C)Nc3c(C(=O)Nc4ccccc4)cnn32)c1OC (stereo not drawn) | 28µM* | . | -4% | . | 73% | .
CN1N=C(C(=O)N2CCOc3ccc(CN4CCCC(C(=O)c5cccnc5)C4)cc3C2)CCC1=O (stereo not drawn) | . | . | -7% | . | . | .
NC(=O)c1sc2nc(N3CCOCC3)c3c(c2c1N)CCCC3 | 16µM* | 2% | -5% | -9% | 264% | 2%
N#Cc1nc(-c2ccco2)oc1NCc1cccnc1 | 26% | 0% | -2% | 15% | -3% | -7%
COc1ccc(-c2nc(-c3ccccc3)c(-c3ccc(O)cc3)[nH]2)cc1 | 5µM* | . | -6% | . | 0% | .
c1ccc2oc(-c3ccc4nc[nH]c4c3)nc2c1 | 25µM* | 2% | -4% | -4% | -8% | 0%
CCCOc1ccc(-c2nc(OC)c3ccccc3n2)cc1 | 32µM* | 0% | 8% | 10% | -12% | 12%
CCN1CCN(S(=O)(=O)c2ccc(Cl)c(C(=O)NC(C)c3ccccc3Cl)c2)CC1 (stereo not drawn) | 35µM* | . | -4% | 14% | . | -12%
Cc1cccc(-c2nnn3c2nc(NCCc2ccc(S(N)(=O)=O)cc2)c2ccccc23)c1 | 11µM* | 2% | 3% | 15% | 13% | 5%
Cc1cc(C)n(-c2nc(NCCCO)c3c4c(sc3n2)CCCC4)n1 | 18µM* | -20% | 1% | -42% | -14% | ?
Cc1cc(C(F)F)n2ncc(C(=O)NCCc3ccc(Cl)cc3)c2n1 | 0% | 1% | -1% | 11% | ? | ?
Fc1ccc(N/N=C/c2ccncc2)c(F)c1 | 22µM* | -10% | 5% | 4% | 6% | -19%
CCC(C)NC(=O)c1[nH]c2cc(OC)ccc2c1Sc1ccc(C)cc1 (stereo not drawn) | 28µM* | . | -4% | . | -8% | .
CCOc1cccc(CNCCO)c1OCc1ccc(Cl)cc1Cl | 0% | 3% | -4% | -59% | -12% | -14%
C#C[C@]1(O)CCC2C3CCC4=C(CCC(=O)C4)C3CC[C@@]21C (stereo partly drawn) | . | 6% | -4% | . | 11% | 2%
COC(=O)c1ccc(CN2CCOc3ccc(C(O)c4cccnc4)cc3C2)cc1 (stereo not drawn) | . | . | -3% | . | . | .
CC(CNC(=O)Cn1c(-c2cccs2)cc2cc(Cl)ccc21)c1ccccc1 (stereo not drawn) | 25µM* | . | -2% | . | -1% | .
SMILES | ClpP mod | CBFb-RUNX1 inh | Glioma ERSR ind | a7 integrin act | Apoferritin bind | N370S GC
CCCNc1nc(C)cc(-c2cc(-c3ccc(Cl)cc3)on2)n1 | ? | 14% | 1% | 21% | -2% | 0%
O=S(=O)(c1ccc(NC2CCCc3ccccc32)nc1)N1CCOCC1 (stereo not drawn) | 32µM* | -5% | 1% | -6% | ? | 2%
CC(C)C1N=C2c3ccccc3N=C(SCC#N)N2C1=O (stereo not drawn) | 13µM* | -1% | 7% | -5% | -6% | 6%
COc1cc2nc(N3CCCCC3)nc(NC(C)C)c2cc1OC | 4% | . | . | . | . | .
CC(Oc1ccc(C(C)(C)C)cc1)c1ccnc2nc(/N=C/N(C)C)nn12 (stereo not drawn) | 28µM* | -3% | 0% | -28% | ? | 9%
Cc1ncc2c(c1CNS(=O)(=O)N(C)C)CCN(C(=O)/C=C/c1ccccc1)C2 | . | . | -6% | . | . | .
CNc1nn(-c2cccc(Cl)c2)nc1N | 32µM* | -6% | 1% | 5% | -8% | 1%
CCOc1cc2[nH]c(=O)n(CCCC(=O)NCc3ccco3)c(=O)c2cc1OCC | 25µM* | 1% | 0% | -8% | -8% | -17%
Cc1ccccc1-c1nc(C#N)c(N2CCC(C)CC2)o1 | 4% | . | ? | 26% | 5% | 3%
CC(C)(C)NC(=O)Nc1ccc2nccnc2c1 | 20µM* | 6% | 3% | -4% | i | 12%
O=C(Cc1ccccc1)Nc1nnc(-c2cccs2)s1 | 20µM* | 10% | 3% | 5% | -4% | -7%
Cc1ncc2c(c1CNC(=O)c1cncs1)CCN(C(=O)c1cccc(-c3cccc(F)c3)c1)C2 | . | . | -3% | . | . | .
CCOC(=O)Cc1csc(NC(=O)c2cc(C)c(C)s2)n1 | 28µM* | . | 1% | 14% | . | .
COc1ccc(CN2CCN(c3cc(C)nc4c5c(C)cc(C)nc5nn34)CC2)cc1F | 11µM* | 0% | -7% | -12% | -3% | 5%
CC(C(=O)N1CCCCC1)n1ncn2cccc2c1=O (stereo not drawn) | 28µM* | -3% | -1% | 4% | -4% | -2%
CCCCOc1ccc(CNC(=O)c2cnc3sc(N4CCOCC4)nn3c2=O)cc1 | ? | . | -3% | . | 4.5µM* | .
O=C(Cc1c(O)c2ccccc2[nH]c1=O)NCc1ccccc1F | 28µM* | 0% | -3% | 7% | ? | ?
CCCCn1c(NC(=O)CC)c(C#N)c2nc3ccccc3nc21 | 16µM* | 7% | -6% | -4% | 40% | 0%
C=CC(=O)N1C/C(=C/c2ccccc2)C(=O)/C(=C\c2ccccc2)C1 | 32µM* | . | -14% | -45% | . | .
CCNC(=O)c1ccc(CSc2nc3cccnc3n2Cc2ccc(OC)cc2)cc1 | 4% | . | -3% | . | 15% | .
CCC(C(=O)Nc1ccc(C(=O)O)cc1NC(=O)C(CC)c1ccccc1)c1ccccc1 (stereo not drawn) | -1% | . | -2% | 11% | -7% | -10%

High-throughput results as filed in PubChem BioAssay.
